Some test systems named below: NCI-H23 lung; NCI-H226 lung; NCI-H322M lung; HOP-62 NSCLC; NCI-H460 lung; NCI-H522 lung; A549/ATCC NSCLC; 786-0 renal; COLO 205 colon; DU-145 prostate; K-562 leukemia; MDA-MB-231 breast; RXF 393 renal; SF-295 CNS; SF-539 CNS; UACC-257 melanoma; M14 melanoma; HCT-15 colon; SF-268 CNS; MALME-3M melanoma.
Assay in all cases: NCI-60 one-dose screen, 48 h (100 = growth as untreated, 0 = no growth, -100 = all killed)
Holding throughout (details): 10 µM unless noted

This is part of a sample that, as a whole, favours compounds with a hit. Of some 83,000 tested, about 20% had one in any assay.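 Note: values are percent growth. 100 is the growth of untreated cells, values between 100 and 0 indicate rising inhibition; between -100 and 0 indicates cell death.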 A number with no mark means an inactive call. Active and inactive are the calls of the source. Rule for the calls: active = growth percent below 10; inactive = the rest.

For the compound `COc1ccc2[nH]cc(/C=C3/C(=O)Nc4ccc(F)cc43)c2c1`, the growth in the assay on NCI-H23 lung was 75.8%; in the assay on NCI-H226 lung, 91.5%; in the assay with NCI-H322M lung it was 94%; in the assay with HOP-62 NSCLC it was 105%; with NCI-H460 lung, 83.3%; with NCI-H522 lung, 81.5%. Further, the growth was 72.3% in the assay on A549/ATCC NSCLC; 115% in the assay with 786-0 renal; 97.7% with COLO 205 colon; 95.3% in the assay on DU-145 prostate; 72.1% in the assay with K-562 leukemia; 87.6% in the assay with MDA-MB-231 breast. The growth was 91.5% with RXF 393 renal; 95.6% with SF-295 CNS; 99.4% in the assay on SF-539 CNS; 99.8% in the assay on UACC-257 melanoma; 98.2% in the assay on M14 melanoma; 75.6% in the assay with HCT-15 colon.

In the case of `CCOC(=O)/C(=C/c1ccccc1)C(=O)c1ccccc1`, the growth in the assay on NCI-H23 lung is 82.4%; in the assay on NCI-H226 lung it was 84.3%; with NCI-H322M lung, 84.2%; with HOP-62 NSCLC, 74.9%; in the assay on NCI-H460 lung, 88.3%; in the assay with NCI-H522 lung, 67.6%. The growth with A549/ATCC NSCLC was 79.8%; in the assay with 786-0 renal, 80.5%; in the assay with COLO 205 colon, 95.4%; with DU-145 prostate, 50.3%; in the assay on K-562 leukemia, 38.9%; in the assay with MDA-MB-231 breast, 81.4%. The growth in the assay on SF-268 CNS was 62%; in the assay on SF-295 CNS, 83%; in the assay on SF-539 CNS, 84.4%; in the assay on UACC-257 melanoma it was 64.1%; in the assay on M14 melanoma it was 66.1%; in the assay with HCT-15 colon, 51.9%.

As for `O=C(Nc1nc2ccccc2s1)c1cc(-c2ccc(F)cc2)n2nc(-c3ccccc3)cc2n1`, the growth in the assay with NCI-H23 lung was 68.7%; with NCI-H226 lung, 89.1%; in the assay with NCI-H322M lung, 60.1%; with HOP-62 NSCLC it was 63.8%; with NCI-H460 lung, 29.3%; in the assay with NCI-H522 lung, 101%. The growth in the assay with A549/ATCC NSCLC was 51.2%; in the assay on 786-0 renal, 11.7%; with COLO 205 colon, 65.2%; with DU-145 prostate it was 89.1%; with K-562 leukemia, 59.1%; with MDA-MB-231 breast, 64.6%. The growth is 121% with RXF 393 renal; 40.3% with SF-295 CNS; 63.8% in the assay with SF-539 CNS; 69% with UACC-257 melanoma; 79.2% with M14 melanoma; 53.7% in the assay with HCT-15 colon.

Take `O=C(/C(=C/c1cccc([N+](=O)[O-])c1)c1ccccc1)c1ccccc1`: the growth with NCI-H23 lung was 68%; with NCI-H226 lung it was 58.8%; in the assay with NCI-H322M lung, 80.6%; in the assay with HOP-62 NSCLC, 91.2%; with NCI-H460 lung it was 67.9%; in the assay with NCI-H522 lung, 43.8%. Besides, the growth with A549/ATCC NSCLC was 53.6%; with 786-0 renal, 68.4%; in the assay with COLO 205 colon, 86.3%; in the assay on DU-145 prostate, 19.8%; with K-562 leukemia, 4.03% (active); in the assay on MDA-MB-231 breast, 51.6%. For the same compound, the growth is 34.4% with SF-268 CNS; 64.2% with SF-295 CNS; 81.6% in the assay with SF-539 CNS; 36.5% in the assay with UACC-257 melanoma; 46.4% with M14 melanoma; 16.6% in the assay on HCT-15 colon.

Regarding `COc1cc(C2=NN(C(C)=O)C(c3ccc(OC(C)=O)cc3OC(C)=O)O2)c(OC(C)=O)c2ccccc12` (configuration not stated), the growth is 38% with NCI-H23 lung; 27% in the assay with NCI-H226 lung; 19.6% with NCI-H322M lung; 24.3% with HOP-62 NSCLC; 9.82% (active) with NCI-H460 lung; -7.78% (active) in the assay with NCI-H522 lung. For the same compound, the growth was 8% (active) with A549/ATCC NSCLC; 11.2% in the assay on 786-0 renal; 10.4% with COLO 205 colon; 26.8% in the assay on DU-145 prostate; 6.47% (active) with K-562 leukemia; 34.2% with MDA-MB-231 breast. Further, the growth in the assay with SF-268 CNS was 19.7%; in the assay on SF-295 CNS, 22.2%; in the assay on SF-539 CNS it was 7.95% (active); with UACC-257 melanoma it was -8.85% (active); in the assay on M14 melanoma it was 5.99% (active); with HCT-15 colon, 32.8%.

Take `O=Nc1ccc(O)c(=O)cc1`: the growth is 70.6% with NCI-H23 lung; 38.4% in the assay on NCI-H226 lung; 88.3% with NCI-H322M lung; 88.1% with HOP-62 NSCLC; 114% in the assay with NCI-H460 lung; -74.1% (active) in the assay with NCI-H522 lung. Also, the growth with A549/ATCC NSCLC is 110%; in the assay on 786-0 renal, 15.9%; in the assay on COLO 205 colon it was -21.6% (active); with K-562 leukemia it was 9.11% (active); with MALME-3M melanoma, -4.09% (active); with MDA-MB-231 breast, 41.6%. Further, the growth in the assay on RXF 393 renal was -42.1% (active); in the assay on SF-295 CNS, 125%; in the assay on SF-539 CNS, 47.8%; in the assay with UACC-257 melanoma, 37.4%; with M14 melanoma it was 30.4%; in the assay on HCT-15 colon, 10.2%.

On to `Cc1nc(N)[nH]c(=O)c1C`, for which the growth with NCI-H23 lung is 97.4%; in the assay on NCI-H226 lung it was 97%; with NCI-H322M lung, 96.6%; in the assay on HOP-62 NSCLC, 103%; in the assay with NCI-H460 lung it was 106%; in the assay on NCI-H522 lung, 102%. Besides, the growth with A549/ATCC NSCLC is 103%; in the assay on 786-0 renal, 103%; in the assay on DU-145 prostate it was 109%; in the assay on K-562 leukemia, 86.9%; in the assay with MALME-3M melanoma, 156%; in the assay with MDA-MB-231 breast, 102%. For the same compound, the growth is 104% with RXF 393 renal; 114% in the assay on SF-268 CNS; 107% with SF-539 CNS; 87% in the assay with UACC-257 melanoma; 105% in the assay with M14 melanoma; 122% with HCT-15 colon.

In the case of `Cc1nn(-c2ccc(Br)cc2)c2nc3c(nc12)C(=O)C(=O)c1ccccc1-3`, the growth in the assay on NCI-H23 lung was 87.2%; with NCI-H226 lung it was 96.9%; with NCI-H322M lung, 104%; with HOP-62 NSCLC it was 91.7%; with NCI-H460 lung, 97.3%; in the assay on NCI-H522 lung, 98.3%. Also, the growth was 100% in the assay on A549/ATCC NSCLC; 102% with 786-0 renal; 89.6% with COLO 205 colon; 124% in the assay with DU-145 prostate; 91.2% in the assay with MALME-3M melanoma; 78.7% in the assay on MDA-MB-231 breast. Moreover, the growth in the assay on RXF 393 renal was 111%; in the assay on SF-268 CNS, 101%; in the assay on SF-295 CNS, 97.5%; in the assay with UACC-257 melanoma, 98.6%; in the assay with M14 melanoma it was 98.2%; with HCT-15 colon, 90.5%.

Turning to `OCCOc1c(Cl)cc(Cl)cc1Cl`, the growth in the assay with NCI-H23 lung was 101%; in the assay on NCI-H226 lung, 111%; in the assay with NCI-H322M lung, 114%; in the assay with HOP-62 NSCLC it was 108%; in the assay with NCI-H460 lung, 108%; in the assay on NCI-H522 lung it was 108%. Moreover, the growth in the assay with A549/ATCC NSCLC was 93.9%; in the assay with 786-0 renal it was 104%; with COLO 205 colon it was 114%; in the assay with DU-145 prostate it was 115%; in the assay on MALME-3M melanoma, 101%; in the assay on MDA-MB-231 breast, 87.3%. Further, the growth is 103% in the assay with SF-268 CNS; 100% with SF-295 CNS; 102% with SF-539 CNS; 90.3% with UACC-257 melanoma; 107% with M14 melanoma; 104% in the assay on HCT-15 colon.

For the origin of these results see PubChem BioAssay (NCI).
